# Screens from PubChem.
# POLH inh = inhibitors of human DNA polymerase eta | Q9Y253 | recombinant Pol eta, fluorescent DNA replication assay | Potency, µM (top dose mostly 114 µM), for the others: top-dose activity change, negative = inhibition, hits mostly inhibitors | 390,000 tested, 1.2% active; further: potency means the concentration at half of the fitted maximal effect; on the % scale 0 is the no-effect control and ±100 the full control effect
# Target sequence (Q9Y253 whole entry, looked up): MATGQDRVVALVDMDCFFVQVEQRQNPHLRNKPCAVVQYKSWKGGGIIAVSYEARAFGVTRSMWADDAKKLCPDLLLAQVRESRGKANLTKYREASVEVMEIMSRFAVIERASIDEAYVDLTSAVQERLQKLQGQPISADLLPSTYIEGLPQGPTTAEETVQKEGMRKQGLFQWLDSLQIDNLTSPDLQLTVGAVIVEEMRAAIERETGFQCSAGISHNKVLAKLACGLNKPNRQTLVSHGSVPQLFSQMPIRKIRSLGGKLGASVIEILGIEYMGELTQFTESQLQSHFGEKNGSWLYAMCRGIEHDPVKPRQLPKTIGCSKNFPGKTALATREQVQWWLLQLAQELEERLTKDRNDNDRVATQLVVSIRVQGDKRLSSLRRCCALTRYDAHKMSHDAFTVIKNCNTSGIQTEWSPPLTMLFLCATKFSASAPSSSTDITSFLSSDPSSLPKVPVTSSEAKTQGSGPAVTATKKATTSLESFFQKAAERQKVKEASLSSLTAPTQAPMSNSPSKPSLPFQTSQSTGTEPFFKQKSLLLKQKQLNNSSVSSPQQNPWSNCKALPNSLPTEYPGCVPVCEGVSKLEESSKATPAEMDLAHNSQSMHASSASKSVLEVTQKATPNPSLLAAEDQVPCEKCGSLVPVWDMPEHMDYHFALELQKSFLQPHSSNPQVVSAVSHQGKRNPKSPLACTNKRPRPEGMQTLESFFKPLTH
#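 Fluorescent replication assay: 50 nM final substrate added after a 15 min room-temperature compound preincubation with 10 nM enzyme. Signal taken at 0 min and again at 10 min.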
# WRN helicase inh = blocks human WRN helicase | 360,000 tested, 0.46% active | Potency, µM (highest dose often 114 µM), for the others: at the top dose activity change, negative = inhibition, usual class: inhibitors | WRN helicase unwinding, fluorescent forked duplex, kinetic | Q14191; further: potency means the concentration at half of the fitted maximal effect; on the % scale 0 is the no-effect control and ±100 the full control effect; nearly all actives have a fitted effect of over 55% in size
#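 Enzyme (20 nM final) and test compound sit together 15 min at room temperature before substrate addition. Substrate is a single-forked duplex oligonucleotide (100 nM) labelled with fluorophore and quencher, with 2 mM ATP; helicase unwinding raises red fluorescence, read kinetically.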
# POLK inh = inhibitors of human DNA polymerase kappa | 400,000 tested, 0.53% active | AID 588579 | purified Pol kappa, fluorescent DNA synthesis assay, 10 min | Q9UBT6 | Potency, µM (titrated, usually from 107 µM), without a hit: top-dose activity, negative = inhibition, hits mostly inhibitors; further: potency means the concentration at half of the fitted maximal effect; on the % scale 0 is the no-effect control and ±100 the full control effect
#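 Inhibition of 10 nM Pol kappa is measured by a fluorescent read-out at 0 and 10 min following addition of 50 nM substrate (final), with a 15-min room-temperature compound preincubation.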
# PI5P4K alpha inh = blocks human PI5P4K alpha kinase activity; 330,000 tested, 1.2% active; P48426; max response, %; PI5P4Kalpha enzyme, ADP-Glo luminescence, 60 min; active compounds read low; active means max response of -50% or lower; inconclusive means between -30% and -50%; inactive means -30% or higher; further: value at the top dose of about 77 µM; on the % scale 0 is the no-effect control and ±100 the full control effect
#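 Single end-point luminescence (ADP-Glo) quantified ADP from PI5P4Kalpha turnover; ATP 5 microM final, 1 h at RT, 0.1% CHAPS and 0.28 mM EGTA in HEPES pH 7.4.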
# POLB inh = DNA polymerase beta (human) inhibition | P06746 | Pol beta primer extension/strand displacement, fluorescence kinetic | Potency, µM (titrated, usually from 114 µM), for the others: top-dose activity change, negative = inhibition, most hits filed as inhibitors | 340,000 tested, 1.3% active | AID 485314; further: potency means the concentration at half of the fitted maximal effect; on the % scale 0 is the no-effect control and ±100 the full control effect
#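 Pol beta (10 nM) was preincubated with compound for 15 min at room temperature. The reaction was then started with 50 nM substrate and read immediately and after a further 10 min at room temperature.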
# POLI inh = inhibitors of human DNA polymerase iota. Q9UNA4. 390,000 tested, 1% active. Potency, µM (series often up to 115 µM), for the others: top-dose activity, negative = inhibition, hits mostly inhibitors. Pol iota fluorescent replication assay, 10 min; further: potency means the concentration at half of the fitted maximal effect
#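 Pol iota at 10 nM preincubated 15 min with compounds at room temperature; reaction started with fluorescent substrate, 50 nM final. Fluorescence read kinetically at 0 and 10 min; buffer-only wells as negative control.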
# The depositor's hits bear a star; u = inconclusive; x = no result shown; ! = not active in a repeat; [ ] = dose if it differs, or a comment. Only some compounds are listed: those with a hit (about 2.8% of all), similar ones and a draw of the others. Unless noted, the call rests on the fitted dose curve; in most records, active means well fitted curve in the direction sought with a large enough effect; inconclusive means small, poorly fitted or top-dose-only effect, or another doubt; inactive means no such curve, though single readings can be large; an effect the other way counts as inactive or inconclusive.
SMILES,POLH inh,WRN helicase inh,POLK inh,PI5P4K alpha inh,POLB inh,POLI inh
CCC1CCCCN1C(=O)CCS(=O)(=O)c1cc2c(cc1C)NC(=O)CO2 (stereo unspecified),-17%,x,5%,x,10%,30%
COc1ccc(CNC(=O)Nc2cn(CC(C)C)c(=O)c3ccccc23)c(OC)c1,-16%,x,-1%,x,31%,22µM*
CCCCn1c(/C=C/c2ccco2)nc2ccccc21,u,-34%,-10%,-25,8.9µM*,u
N#CN=c1snc(-c2ccccc2)n1-c1ccc(Cl)cc1,x,x,2%,x,x,14%
CCn1ccnc1CN(C)Cc1nc(CCC(C)C)no1,-5%,7%,4%,3,-1%,-11%
O=c1cc[nH]c2c1ccc1c(=O)cc[nH]c12,28µM*,-4%[11.6 µM],u,u,-23%,u
Nc1c(C=C2C=CC(=O)C=C2)c(=O)nc2snc(SCc3ccccc3)n12,u,-7%,-4%,-51*,u,u
O=c1[nH]c(COc2ccccc2)nc2ccccc12,-3%,1%,-6%,-1,14%,-10%
Cc1ccc(C)c(NC(=O)c2ccccc2O)c1,-21%,56µM*,2%,u,4%,-11%
CCN(CC)Cc1cc2[nH]c3c4ccc(Cl)cc4ncc3c2cc1OC,-13%,-34%,u,3,50µM*,u
Nc1c(-c2nc(-c3cccs3)no2)nnn1-c1ccc(Cl)cc1,-7%,x,4%,x,77%,-3%
Nc1c(SCCC(=O)O)ccc2c1C(=O)c1ccccc1C2=O,-29%,u,2%,-87*,u,u
CCc1ccc(CNc2ccc(O)cc2)cc1,25µM*,45µM*,-18%,-54*,u,2.8µM*
Cc1ccc(/C=N\NC(=O)Cc2cccn2C)o1,-13%,-7%[57.1 µM],-19%,0,7%,79µM*
O=P(O)(c1ccccc1)c1ccccc1O,13%,1%,-11%,0,2%,u
C[C@@](N)(Cc1ccc(O)c(O)c1)C(=O)O,x,x,3.5µM*!,x,x,x
O=C1C=C(c2ccccc2)OC(c2ccccc2)O1 (stereo unspecified),-24%,-1%,-20%,4,11µM*,116%
O=C1C=CC(=O)N1c1ccc2ccccc2c1,-16%,50µM*,-12%,-11,x,14%
NC(=S)n1[nH]c(-c2ccc([N+](=O)[O-])cc2)c(N=Nc2cccc(Cl)c2)c1=O,40µM*,-11%,u,-79*,u,20µM*
COC(=O)/C(=C/Nc1ccccc1)[N+](=O)[O-],-2%,-8%,-4%,x,0%,7%
O=C(Nc1ccccc1)c1nc[nH]c1C(=O)NCCCNC(=O)c1[nH]cnc1C(=O)Nc1ccccc1,-13%,0%,0%,0,x,-8%
C[N+]1(CC(=O)c2ccccc2)CCc2ccccc2C1 (stereo unspecified),x,x,-4%,x,x,-14%
COc1ccc(N2C(=O)C(CC(N)=O)N(NC(=O)CCc3ccccc3)C2=O)cc1 (stereo unspecified),-10%,4%,6%,3,22µM*,15%
Cc1ccc(NC(=O)Cn2nnc(C(=O)NCc3ccccc3)c2N)cc1C,u,-1%,-4%,-1,-14%,u
CCc1ccccc1OCC(=O)Nc1cccc(S(=O)(=O)NC2=NCCC2)c1,-26%,1%,0%,1,x,20%
SMILES,POLH inh,WRN helicase inh,POLK inh,PI5P4K alpha inh,POLB inh,POLI inh
CCCCCCc1c(C)c2ccc(OCC(=O)N3CCC[C@H]3C(=O)O)c(C)c2oc1=O,79µM*,-17%,-30%,2,2%,89µM*
Cc1ccc(OC(=O)c2snnc2C)cc1C,-21%,x,1%,x,1%,28%
N#C/C(=C\c1ccc(Sc2nc3ccccc3[nH]2)o1)c1ccccc1,u,-11%,-6%,1,-1%,-1%
S=c1[nH]nc(-c2cc3c(s2)-c2ccccc2CC3)o1,-16%,-32%,-12%,-89*,0%,1%
Cc1ccc(NC(=O)C2C3C=CC4(O3)C2C(=O)N(CCCN2CCCCC2)C4C(=O)NC2CCCCC2)cc1C (stereo unspecified),4%,0%,-7%,-2,64%,67%
COc1ccc(CCC(=O)Nc2c(-c3ccc(N(C)C)cc3)[nH][nH]c2=O)cc1,x,-28%,x,-60*,x,x
CC[C@@H](C(=O)[C@@H](C)[C@@H](O)[C@H](C)CCc1ccc(C)c(O)c1C(=O)O)[C@H]1O[C@](CC)([C@H]2CC[C@](O)(CC)[C@H](C)O2)C[C@@H]1C,-27%,-25%,-17%,u,22µM*,u
COc1cccc(CN2c3ccc(Br)cc3C(=O)CS2(=O)=O)c1,-1%,1%,-3%,-4,x,79µM*!
O=C1OC(c2ccc(Cl)cc2)=N/C1=C\C=C\c1ccco1,18%,-13%,u,-1,28µM*,u
COc1ccc(Nc2c3c(nc4nncn24)CCC3)cc1Cl,-2%,x,1%,x,11%,9%
N[C@@H](Cc1cc(I)c(Oc2ccc(O)c(I)c2)c(I)c1)C(=O)O,32µM*!,u,u,-82*!,20µM*!,50µM*!
Cc1cccc(C)c1OCC(=O)N/N=C/C=C/c1ccco1,17%,7%,-11%,-12,-1%,-3%
O=C(Cc1cccc2ccccc12)NN1C(=O)CSC1=S,-16%,-22%,-15%,-6,1%,u
Cc1ccc(S(=O)(=O)N2CCCCC2)cc1NC(=O)Cn1ncc(Cl)c(Cl)c1=O,56µM*,-17%,4%,-52*,x,u
CCc1cccc2c(C(O)c3c[nH]c4ccccc34)c[nH]c12 (stereo unspecified),x,x,-11%,x,x,28%
Cc1cc(C)c(S(=O)(=O)/N=C2\C=CC(=O)C(Cl)=C2)c(C)c1,u,-34%,u,x,35µM*,u
CC(C)Oc1cccc(C(=O)Nc2ccc3oc(-c4cccc(Cl)c4)nc3c2)c1,-21%,x,-11%,x,-26%,15%
CCN(CC)CCNc1ncnc2c1[nH]c1ccc(OC)cc12,x,x,x,x,-12%,x
Cc1ccc(S(=O)(=O)/N=C2/C=C(C3C(=O)CC(C)(C)CC3=O)C(=O)c3ccccc32)cc1,-12%,17µM*,-25%,6,u,u
COCCN(C(=O)c1ccccc1F)c1nnc(-c2ccc(OC)cc2)s1,-14%,-1%,-13%,2,-8%,-26%
CNC(=O)c1cc(-c2cccs2)on1,x,x,9%,x,x,3%
Cc1ccc2c(c1)-c1nc(-c3ccc4c(c3)NC(=O)CO4)cc(-c3ccc(Cl)cc3)c1CO2,-19%,x,-4%,x,u,-24%
